The panel holds about 83,000 compounds, 20% with a hit somewhere; the sample as a whole holds those more often.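 Treatment: one concentration, 48 hours, 96-well format. Scoring: percent growth, with anything below 10 considered active.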 Values without a mark were called inactive. Active and inactive are the calls of the source.

Common to all, as to assay: NCI-60 one-dose screen, 48 h (100 = growth as untreated, 0 = no growth, -100 = all killed)
Holding throughout (details): 10 µM

The subject of assay [1] is DU-145 prostate.
Assay [2] relates to K-562 leukemia.
Assay [3] has as its system MALME-3M melanoma.
In assay [4] the test system is MDA-MB-231 breast.
Assay [5] deals with RXF 393 renal.
For assay [6], the system named is SF-268 CNS.
Assay [7] deals with SF-295 CNS.
Assay [8] has as its system SF-539 CNS.
Assay [9] concerns UACC-257 melanoma.
The test system of assay [10] is M14 melanoma.
The test system of assay [11] is HCT-15 colon.
In assay [12] the test system is HT29 colon.
In assay [13] the test system is SNB-75 CNS.
Assay [14] relates to U251 CNS.
The test system of assay [15] is PC-3 prostate.
Assay [16] has as its system SK-MEL-5 melanoma.
Assay [17] deals with UACC-62 melanoma.
Assay [18] has as its system LOX IMVI melanoma.
Assay [19] concerns SK-MEL-28 melanoma.
The test system of assay [20] is SNB-19 CNS.

As for `CC1(C)CNC(=O)N1`, the growth in [1] was 110%; in [2] it was 98.1%; in assay [3], 95.2%; in assay [4], 100%; in assay [5], 108%; in assay [6] it was 103%. The growth in assay [7] was 98.7%; in assay [8], 98.9%; in [9], 99.8%; in [10] it was 94.1%; in assay [11] it was 98.8%; in assay [12], 94.6%. Besides, the growth in assay [13] was 94.4%; in [14], 97.4%; in assay [15], 93.3%; in [16] it was 82.6%; in assay [17] it was 95.9%; in [18], 107%. Also, the growth in assay [19] is 114%.

For the molecule `FC(F)(F)c1ccc(-c2cnc(Cl)nc2NCc2cc(C(F)(F)F)cc(C(F)(F)F)c2)cc1`, the growth is 18.8% in assay [1]; 16.3% in assay [2]; 33.6% in assay [3]; -28.6% (active) in [4]; 23.3% in assay [5]; 25.3% in [6]. The growth in assay [7] is -18.8% (active); in assay [8] it was 33.1%; in [9], 38.2%; in [10], 41%; in [11], 8.09% (active); in assay [12], 21.3%. Moreover, the growth was 27.2% in [13]; 10.7% in [14]; 4.94% (active) in assay [15]; 77.3% in [16]; 6.65% (active) in assay [17]; -8.46% (active) in assay [18]. The growth in assay [19] is 46%.

Turning to `O=C(N/N=C\c1cc(Cl)ccc1O)c1ccncc1`, the growth in [1] is 48.3%; in assay [2], 39.1%; in assay [3] it was 80%; in assay [4] it was 56%; in assay [5] it was 57.4%; in assay [6] it was 37.5%. Moreover, the growth in [7] is 77.2%; in [8], 63.6%; in assay [9], 53.7%; in [10], 47.6%; in assay [11] it was 26.3%; in assay [12] it was 65.4%. Further, the growth in assay [13] is 74.2%; in assay [14], 43.9%; in assay [15], 61%; in [16] it was 37%; in assay [17], 46.2%; in assay [18], 30.9%. Besides, the growth in [19] is 64.5%.

Consider `COc1nc2c(c(=O)[nH]1)C(c1ccc(Oc3ccnc4cc(Cl)ccc34)c(OC)c1)C=C(c1cc(OC)c(OC)c(OC)c1)N2` (configuration not stated), for which the growth in assay [1] is 95.1%; in assay [2] it was 87.8%; in assay [3], 109%; in assay [4], 80.8%; in [5] it was 106%; in assay [6], 103%. The growth is 99.1% in assay [7]; 108% in assay [8]; 92.2% in assay [9]; 98.8% in assay [10]; 98.8% in assay [11]; 89.8% in assay [12]. The growth in assay [13] was 91.9%; in assay [14], 97.4%; in assay [15], 87.2%; in [16], 95.1%; in assay [17], 95.9%; in assay [18] it was 95.5%. In assay [19], the growth was 116%.

Consider `Cc1ccc(C(=O)O)c(N)c1C`, for which the growth in assay [1] was 101%; in assay [2], 92.1%; in assay [3] it was 85.7%; in assay [4], 118%; in assay [5], 111%; in assay [6], 95.9%. Besides, the growth was 92.6% in [7]; 103% in [8]; 108% in assay [9]; 96.4% in assay [10]; 99.7% in assay [11]; 101% in [12]. Moreover, the growth in assay [13] was 82.6%; in assay [14] it was 100%; in assay [15], 94.6%; in assay [16] it was 107%; in assay [17], 103%; in assay [18] it was 93.8%. Moreover, in [19], the growth is 122%.

`CCOC(=O)c1cc(-c2ccccc2)nc(N)n1`: the growth was 107% in assay [1]; 104% in [2]; 111% in assay [3]; 97.4% in assay [4]; 93.7% in assay [5]; 106% in [6]. For the same molecule, the growth in [7] is 93.8%; in assay [8] it was 94.5%; in assay [9] it was 101%; in assay [10] it was 108%; in [11], 94.9%; in assay [12], 119%. Moreover, the growth in assay [13] was 84.7%; in [20], 92%; in assay [14] it was 98.3%; in assay [16], 100%; in assay [17], 99.9%; in assay [18] it was 101%. Besides, the growth in [19] was 111%.

`COc1cccc2c1O/C(=C\c1ccc([N+](=O)[O-])s1)C2=O`: the growth is 80.4% in assay [1]; 8.38% (active) in [2]; 88.6% in assay [3]; 55.4% in [4]; 25.7% in assay [5]; 12.5% in [6]. Further, the growth in assay [7] was 97.2%; in assay [8], 55.7%; in assay [9] it was 65.2%; in assay [10] it was 48.1%; in assay [11], 8.57% (active); in [12], 77.3%. Moreover, the growth is 81.5% in assay [13]; 45.2% in [14]; 32.9% in assay [15]; 73.7% in [16]; 35.9% in assay [17]; 40.6% in assay [18]. Besides, the growth in [19] is 78.4%.

As to `CCc1cc2n(n1)-c1ncc(C(=O)OC)cc1Oc1ccccc1-2`, the growth in assay [1] was 111%; in [2], 102%; in [3], 120%; in assay [4], 102%; in [5], 114%; in assay [6], 103%. For the same molecule, the growth in assay [7] is 101%; in assay [8] it was 97.9%; in assay [9], 104%; in assay [10], 108%; in assay [11] it was 96.7%; in assay [12] it was 112%. Also, the growth in assay [13] was 89.4%; in assay [14] it was 94.4%; in assay [15] it was 97.5%; in [16], 96.2%; in [17] it was 102%; in assay [18], 96.8%. Also, the growth in assay [19] was 120%.

(Values after PubChem BioAssay (NCI).)
